# Test results from PubChem BioAssay AID588689 (Southern Research Specialized Biocontainment Screening …, 2011).
# Out of some 340,000 compounds screened, about 1,000 (0.29%) were called active. No stated cut-off is given here; in the data, inconclusive means inhibition above about 29% without an active follow-up result; inactive means below that. A selection follows. Entries with a potency or affinity are not part of this list.
# Molecular target: Genome polyprotein (Dengue virus type 2 (strain 16681-PDK53)) (UniProt P29991)
# Experiment: Dengue-2 NS5 methyltransferase inhibitors, primary screen, biochemical, confirmation dose response (AID 588689)
# Conditions: Dengue-2 NS5 methyltransferase capping enzyme assay, at 25 µM, stronger effect = higher value
# [1] = measured here: pilot screen replicate inhibition
SMILES,inhibition,inhibition [1]
CC(C)CCNC(=O)c1ccc(-n2cnc3cccnc32)cc1,-2.72% (inactive),–
COc1ccc2cc(CCNC(=O)CCc3ccccc3)c(=O)[nH]c2c1,0.89% (inactive),–
O=C(Nc1ncn[nH]1)c1ccc(S(=O)(=O)N2CCOCC2)cc1,-3.52% (inactive),–
CC1(C)CC(=O)C(C(c2ccc(F)cc2)C2C(=O)CC(C)(C)CC2=O)C(=O)C1,-0.73% (inactive),–
COC(=O)c1ccc(C(C2C(=O)CC(C)(C)CC2=O)C2C(=O)CC(C)(C)CC2=O)cc1,-3.89% (inactive),–
COC(=O)COc1ccc(NC(=O)C(c2ccccc2)c2ccccc2)cc1,-6.79% (inactive),–
COc1cccc(C(C2C(=O)CC(C)(C)CC2=O)C2C(=O)CC(C)(C)CC2=O)c1,23.1% (inactive),–
CC1(C)CC(=O)C(C(c2cccnc2)C2C(=O)CC(C)(C)CC2=O)C(=O)C1,12.3% (inactive),-0.765%
COc1ccc(C2=CC(=O)CC(C)(C)C2)cc1,2.79% (inactive),–
CC(=O)N(C)N(C)c1cc(C)nc(N)n1,0.78% (inactive),–
Nn1cnnc1N/N=C/c1ccc(F)cc1,0.39% (inactive),–
COc1ccc(CNc2ccc(S(N)(=O)=O)cc2)c(OC)c1OC,-2.41% (inactive),–
CCOc1ccc(NC(=O)N2CCCC2C(=O)NCC2CCCO2)cc1 (stereo not given),-7.19% (inactive),–
O=C1CCCc2oc3c(c21)CCCC3,0.9% (inactive),–
COCCN1C(=O)C(=O)/C(=C(/O)c2ccc3c(c2)OCCO3)C1c1ccc(C(=O)OC)cc1 (stereo not given),0.56% (inactive),–
COc1ccc(-c2csc(NC(=O)CSc3nc(C)cs3)n2)cc1,-6.77% (inactive),–
COc1ccc(-c2csc(NC(=O)CSc3n[nH]c(C)n3)n2)cc1,-3.23% (inactive),–
COc1ccccc1C(C)NCC(=O)NCc1ccc(C)cc1 (stereo not given),-3.92% (inactive),–
Cc1nnc(SCC(=O)Nc2nnc(SCc3cccc(Br)c3)s2)s1,0.64% (inactive),–
CCCc1nc(SCC(=O)Nc2nc3c(s2)CCCC3)c2ccccc2n1,2.76% (inactive),–
COc1ccc(C(=Cc2ccccc2[N+](=O)[O-])C(=O)O)cc1,-6.2% (inactive),–
COc1cc(/C=C2/C(=O)NN(c3ccc(C)c(Cl)c3)C2=O)cc([N+](=O)[O-])c1O,69.8% (inactive),–

SMILES,inhibition,inhibition [1]
O=C1c2cccc([N+](=O)[O-])c2C(=O)N1c1ccccc1,0% (inactive),–
O=C1NN(c2ccccc2)C(=O)/C1=C\c1ccc2c(c1)OCO2,15.1% (inactive),–
CCOc1ccc(N2C(=O)C(=O)/C(=C(/O)c3ccccc3)C2c2ccccc2[N+](=O)[O-])cc1 (stereo not given),13.8% (inactive),–
CN1C/C(=C/c2ccccc2[N+](=O)[O-])C(=O)/C(=C\c2ccccc2[N+](=O)[O-])C1,1.54% (inactive),–
COc1ccc(N2C(=O)CSC2c2ccccc2[N+](=O)[O-])cc1 (stereo not given),0.75% (inactive),–
CCOc1ccc(C(=O)N/N=C/c2ccccc2[N+](=O)[O-])cc1,-7.26% (inactive),–
CCc1noc(C)c1C(=O)NCCc1ccc(OC)c(OC)c1,-2.74% (inactive),–
CCOC(=O)C1C(C)=C(Nc2ccc(OC)cc2)C(=O)N1c1ccc(OC)cc1 (stereo not given),-2.18% (inactive),–
O=C(Cn1cc([N+](=O)[O-])cn1)NCc1ccccc1Cl,-6.16% (inactive),–
Cc1c(C2(O)CCCCC2)[nH]c2ccc(C#N)cc12,1.37% (inactive),–
O=C1NC(=O)C(=Cc2ccccc2[N+](=O)[O-])S1,13.1% (inactive),–
O=C1NC(=S)N/C1=C/c1cc2c(cc1[N+](=O)[O-])OCO2,6.53% (inactive),–
CC1(C)OC(C)(C)/C(=C\c2ccccc2[N+](=O)[O-])C1=O,-3.9% (inactive),–
O=C(O)/C=C\c1cc2c(cc1[N+](=O)[O-])OCO2,4.71% (inactive),–
CCOC(=O)N1CCC(NC(=O)CSCc2nc(-c3ccccc3Cl)oc2C)CC1,-1.81% (inactive),–
CCc1ccc(C)[n+](CC(=O)c2cccs2)c1,-10.5% (inactive),–
O=C(c1cccnc1)N1CCN(S(=O)(=O)c2cccc(Cl)c2)CC1,2.63% (inactive),–
Cc1cccc(CCNS(=O)(=O)c2ccc3c(c2)NC(=O)CS3)c1,-3.63% (inactive),–
CSCCC(NC(N)=O)C(=O)Nc1ccc2ccccc2c1 (stereo not given),3.12% (inactive),–
NC(=O)c1ccc(NC(=O)CNc2cc(S(=O)(=O)N3CCOCC3)ccc2N2CCCC2)cc1,-2.57% (inactive),–
CCN(CC)C(=O)c1ccccc1NC(=O)CN1C(=O)c2ccccc2S1(=O)=O,-2.2% (inactive),–
O=C(O)CN1C(=O)/C(=C\c2cccc(OC(=O)c3ccco3)c2)SC1=S,2.44% (inactive),–

SMILES,inhibition,inhibition [1]
CC(=O)NNC(=O)CN1C(=O)/C(=C/c2ccccc2)SC1=S,-2.32% (inactive),–
O=C(CN1C(=O)/C(=C/c2cccc(Cl)c2)SC1=S)NC1C=CS(=O)(=O)C1 (stereo not given),-2.72% (inactive),–
O=C(O)COc1cccc(/C=C2/SC(=S)N(Cc3ccccc3)C2=O)c1,13.1% (inactive),–
COc1cccc(/C=C2/SC(=S)N(CC(=O)NNC(=O)c3ccccc3O)C2=O)c1,2.67% (inactive),–
O=C1/C(=C\c2cccc(O)c2)SC(=S)N1Cc1ccccc1,-14.8% (inactive),–
COc1cccc(/C=C2/SC(=S)N(CC(=O)NNC(=O)c3ccccc3OC)C2=O)c1,4.13% (inactive),–
CN1C(=O)/C(=C\c2cccc(OCc3ccccc3)c2)SC1=S,5.28% (inactive),–
COc1ccccc1CC(=O)OCC(=O)N1CCN(c2ccc(F)cc2)CC1,-10.1% (inactive),–
Cc1[nH]c(C)c(S(=O)(=O)N2CCN(c3cccc(Cl)c3)CC2)c1C(=O)N1CCCCC1,-6.81% (inactive),–
CC(C)CCN(C(=O)C1CCCC1)c1c(N)n(Cc2ccccc2)c(=O)[nH]c1=O,0.73% (inactive),–
COCCn1c(C)cc(C(=O)CSc2nnnn2C2CCCC2)c1C,-0.76% (inactive),–
CCOP(=O)(OCC)c1nc(/C=C/c2ccccc2)oc1NCc1ccc(OC)cc1,-2.05% (inactive),–
O=S(=O)(Cc1ccccc1)Nc1ccccc1,1.96% (inactive),-2.12%
Cc1ccc(NS(=O)(=O)Cc2ccccc2)nc1,-2.96% (inactive),–
CNC(=O)NC(=S)NC(=O)c1ccccc1Cl,2.96% (inactive),–
Cc1ccc2c(c1)c(C1=NC(=S)NC1=O)c(O)n2C,-5.15% (inactive),–
COc1cc2c3c(c1)c(C1=NC(=S)NC1=O)c(O)n3C(C)(C)C=C2C,5.22% (inactive),–
CC1(C)O[C@@H]2[C@H](O1)[C@@H](CO)O[C@H]2n1cc(Br)c(=O)[nH]c1=O,-17.6% (inactive),–
NCCCC[C@@H]1NC(=O)c2cc([N+](=O)[O-])cc(F)c2NCCCC[C@@H](C(N)=O)NC(=O)CNC1=O,-4.1% (inactive),–
O=C(NCc1ccco1)c1nnc(Cc2ccc(F)cc2)o1,2.07% (inactive),–
N#Cc1c(-c2ccc(Cl)cc2)cc(-c2ccccc2)nc1SCC(=O)O,1.16% (inactive),–
COc1ccc(-c2cc(-c3ccccc3)c(C#N)c(SCC(=O)O)n2)cc1,14% (inactive),–

SMILES,inhibition,inhibition [1]
O=C(O)c1cccc2c1/C(=N/Nc1ccc([N+](=O)[O-])cc1[N+](=O)[O-])c1ccccc1-2,20.5% (inactive),–
COC(=O)c1ccc(NC(=O)c2nc(S(=O)(=O)Cc3cccc(C)c3)ncc2Cl)cc1,-59.7% (inactive),–
CSc1ncc(Cl)c(C(=O)Nc2nnc(SC)s2)n1,5.42% (inactive),–
Cc1cccc(CS(=O)(=O)c2ncc(Cl)c(C(=O)NCc3ccccc3)n2)c1,-74.2% (inactive),–
Cc1nnc(NC(=O)c2nc(S(=O)(=O)Cc3ccccc3C)ncc2Cl)s1,27.3% (inactive),–
Cc1ccc(NC(=O)c2nc(S(=O)(=O)Cc3ccccc3)ncc2Cl)cc1,-43.4% (inactive),–
Cc1ccccc1CS(=O)(=O)c1ncc(Cl)c(C(=O)Nc2ccc(F)cc2)n1,-55.8% (inactive),–
Cc1nnc(NC(=O)c2nc(S(=O)(=O)Cc3ccccc3)ncc2Cl)s1,19.6% (inactive),–
CC(=O)Nc1ccc(NC(=O)c2nc(S(=O)(=O)Cc3ccccc3)ncc2Cl)cc1,-50.4% (inactive),–
O=C(c1cc(-c2ccc(Br)cc2)nc2ccccc12)N1CCC1,-2.19% (inactive),–
COc1ccccc1N1CCN(C(=O)c2oc3c(c2C)C(=O)CC(C)(C)C3)CC1,4.65% (inactive),–
O=C(N/N=C/C(Cl)=C\c1ccccc1)c1cnccn1,-6.4% (inactive),–
C=CC[C@H](CC(=O)N[C@H](CO)Cc1ccccc1)C(=O)N[C@@H](COC(=O)[C@H](CC=C)CC(=O)OC(C)(C)C)Cc1c[nH]c2ccccc12,-0.83% (inactive),–
COc1ccc(/C=C2/SC(=O)N(CCC(=O)Nc3ccc(S(=O)(=O)Nc4nccs4)cc3)C2=O)cc1,-5.09% (inactive),–
O=C(/C(=C(/[O-])c1ccccc1)[n+]1ccccc1)c1ccc([N+](=O)[O-])cc1,3.25% (inactive),–
CCCc1ncc(CN2CCCCC2C(=O)Nc2ccc(Oc3ccccc3)nc2)cn1 (stereo not given),-5.15% (inactive),–
CCCCn1c(N)c(N(C)C(=O)c2cn(-c3ccccc3)nc2-c2ccccc2)c(=O)[nH]c1=O,-2.61% (inactive),–
NS(=O)(=O)c1ccc2nc(NC(=O)Nc3ccc(F)cc3)sc2c1,-9.52% (inactive),–
O=C(Nc1ccc(Cl)c(S(=O)(=O)N2CCOCC2)c1)c1cccs1,-1.55% (inactive),–
CC(=O)Nc1ccc(NC(=O)c2nc(S(=O)(=O)Cc3cccc(C)c3)ncc2Cl)cc1,-42.6% (inactive),–
Cc1cccc(CS(=O)(=O)c2ncc(Cl)c(C(=O)Nc3c(C)cccc3C)n2)c1,-57.4% (inactive),–
O=C(Nc1ncccc1O)c1ccc2c(c1)OCO2,0.74% (inactive),–
